Values joined by “and” are separate entries in the source; they are usually repeats but may differ in a detail not shown here. Identical values can stand only once. Hit rate of the full screen: of about 5,500 compounds, about 2,000 (36%) were called active. Another 18% or so got no clear call; they are omitted. No stated cut-off is given here; in the data, active means normalized growth mostly below about 0.91 (no sharp cut-off); inconclusive means no clear call, values can overlap the other calls; inactive means mostly above about 0.92. This is one part of the list.
Test: chemical genetic growth profiling, strain panel (AID 1159580);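 further: tested at 20 µM; growth read once vehicle control cultures reached saturation at 30 °C; 1 = growth at the plate median or of vehicle wells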
Details: S. cerevisiae deletion strains, growth OD

Measured: normalized growth

NS(=O)(=O)c1cc2c(cc1Cl)NC(C1CC3C=CC1C3)NS2(=O)=O (stereo unspecified)
inactive: locus YAL013W, strain DEP1, stronger effect = lower value 1 | locus YAL021C, strain ccr4, stronger effect = lower value 1 | locus YAL026C, strain drs2, stronger effect = lower value 0.99 | locus YAL030W, strain snc1, stronger effect = lower value 0.99 | locus YAL040C, strain CLN3, stronger effect = lower value 0.979 | locus YBL061C, strain skt5, stronger effect = lower value 1 | locus YBR009C, strain hhf1, stronger effect = lower value 0.982 | locus YBR021W, strain FUR4, stronger effect = lower value 1.03 | locus YBR023C, strain chs3, stronger effect = lower value 0.991 | locus YBR171W, strain sec66, stronger effect = lower value 0.981 | locus YBR229C, strain ROT2, stronger effect = lower value 0.96 | locus YBR231C, strain swc5, stronger effect = lower value 0.989 | locus YBR279W, strain paf1, stronger effect = lower value 0.996 | locus YCL011C, strain gbp2, stronger effect = lower value 0.989 | locus YCL016C, strain dcc1, stronger effect = lower value 0.995 | locus YCL029C, strain bik1, stronger effect = lower value 0.941 | locus YCL061C, strain MRC1 (second series), stronger effect = lower value 0.99 | locus YCL061C, strain MRC1, stronger effect = lower value 0.991 | locus YCL069W, strain vba3, stronger effect = lower value 0.997 | locus YCR088W, strain abp1, stronger effect = lower value 0.991 | locus YDL005C, strain med2, stronger effect = lower value 0.983 | locus YDL035C, strain GPR1, stronger effect = lower value 1.01 | locus YDL040C, strain nat1, stronger effect = lower value 0.994 | locus YDL074C, strain BRE1, stronger effect = lower value 1.01 | locus YDL101C, strain DUN1, stronger effect = lower value 0.967 | locus YDL134C, strain PPH21, stronger effect = lower value 0.99 | locus YDL185W, strain tfp1, stronger effect = lower value 0.959 | locus YDL192W, strain arf1, stronger effect = lower value 0.992 | locus YDR001C, strain nth1, stronger effect = lower value 0.985 | locus YDR069C, strain doa4, stronger effect = lower value 1.01 | locus YDR101C, strain arx1, stronger effect = lower value 1 | locus YDR137W, strain rgp1, stronger effect = lower value 1.01 | locus YDR150W, strain NUM1, stronger effect = lower value 0.981 and 1 | locus YDR159W, strain sac3, stronger effect = lower value 0.987 | locus YDR162C, strain NBP2, stronger effect = lower value 0.911 | locus YDR195W, strain ref2 0.963 | locus YDR297W, strain sur2, stronger effect = lower value 0.991 | locus YDR318W, strain mcm21, stronger effect = lower value 1.02 | locus YDR334W, strain swr1, stronger effect = lower value 0.995 | locus YDR335W, strain msn5, stronger effect = lower value 0.991 | locus YDR363W, strain ESC2, stronger effect = lower value 0.956 | locus YDR388W, stronger effect = lower value 1 | locus YDR392W, strain spt3, stronger effect = lower value 0.924 | locus YDR502C, strain sam2, stronger effect = lower value 0.978 | locus YEL003W, strain gim4, stronger effect = lower value 0.997 | locus YEL037C, strain rad23, stronger effect = lower value 0.999 | locus YEL061C, strain CIN8 (second series), stronger effect = lower value 0.984 | locus YEL061C, strain CIN8, stronger effect = lower value 0.989 | locus YER002W, strain NOP16, stronger effect = lower value 0.987 | locus YER015W, strain faa2, stronger effect = lower value 0.994 | locus YER016W, strain bim1, stronger effect = lower value 0.994 | locus YER110C, stronger effect = lower value 0.937 | locus YER111C, strain swi4, stronger effect = lower value 0.98 | locus YER155C, strain BEM2 (second series), stronger effect = lower value 0.974 | locus YER155C, strain BEM2, stronger effect = lower value 0.988 | locus YER167W, strain BCK2, stronger effect = lower value 1.04 | locus YFR010W, strain ubp6, stronger effect = lower value 0.988 | locus YGL078C, strain dbp3, stronger effect = lower value 0.986 | locus YGL086W, strain mad1, stronger effect = lower value 1.03 | locus YGL167C, strain pmr1, stronger effect = lower value 0.987 | locus YGL173C, strain kem1, stronger effect = lower value 0.994 | locus YGL227W, strain vid30, stronger effect = lower value 0.978 | locus YGL240W, strain doc1, stronger effect = lower value 0.977 | locus YGL248W, strain PDE1, stronger effect = lower value 0.979 | locus YGL253W, strain hxk2, stronger effect = lower value 0.995 | locus YGR078C, strain PAC10, stronger effect = lower value 1.01 | locus YGR135W, strain pre9, stronger effect = lower value 0.987 | locus YGR229C, strain SMI1, stronger effect = lower value 0.998 | locus YGR252W, strain gcn5, stronger effect = lower value 1.07 | locus YHR013C, strain ard1, stronger effect = lower value 0.962 | locus YHR027C, strain rpn1, stronger effect = lower value 0.993 | locus YHR030C, strain SLT2, stronger effect = lower value 1 and 1.02 | locus YHR079C, strain IRE1 (second series), stronger effect = lower value 1.01 | locus YHR079C, strain IRE1, stronger effect = lower value 1.02 | locus YHR094C, strain hxt1, stronger effect = lower value 0.998 | locus YHR129C, strain ARP1, stronger effect = lower value 0.994 | locus YHR142W, strain chs7, stronger effect = lower value 1 | locus YHR200W, strain rpn10, stronger effect = lower value 0.997 | locus YIL066C, strain RNR3, stronger effect = lower value 0.989 | locus YIL073C, strain SPO22, stronger effect = lower value 1.08 | locus YIL125W, strain kgd1, stronger effect = lower value 0.992 | locus YIR030C, strain dcg1, stronger effect = lower value 0.984 | locus YJL092W, strain hpr5, stronger effect = lower value 0.99 | locus YJL095W, strain BCK1 (second series), stronger effect = lower value 0.99 | locus YJL095W, strain BCK1, stronger effect = lower value 1.01 and 1.06 | locus YJL115W, strain asf1, stronger effect = lower value 0.997 | locus YJL129C, strain trk1, stronger effect = lower value 0.986 | locus YJL134W, strain LCB3, stronger effect = lower value 0.984 | locus YJL154C, strain vps35, stronger effect = lower value 0.988 | locus YJL164C, strain tpk1, stronger effect = lower value 0.997 | locus YJL166W, strain qcr8, stronger effect = lower value 0.997 | locus YJL168C, strain set2, stronger effect = lower value 0.992 | locus YJL187C, strain SWE1 (second series), stronger effect = lower value 0.975 | locus YJL187C, strain SWE1, stronger effect = lower value 0.989 | locus YJR043C, strain POL32, stronger effect = lower value 1.06 | locus YJR066W, strain TOR1, stronger effect = lower value 0.976

— PubChem BioAssay AID1159580 (chemical genetic matrix, 2015)
